Compound activity: PubChem, The Scripps Research Institute Molecular Screening Center
A selection: hits, their analogues and other compounds. The true share with any hit is near 1.8%.
LYPLA2 inh – counter-screen for PME1 inhibitors: inhibitors of human LYPLA2; O95372; recombinant LYPLA2, FP-Rh probe fluorescence polarization; inhibition, % at 5.9 µM; actives 0.38% (n = 320,000); AID 2177;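 active = inhibition above the screen-wide mean plus 3 SD, limit set per campaign, cut at about 26% in these data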;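 also: 0% = LYPLA2 with DMSO and 100% = wells lacking LYPLA2 enzyme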
LYPLA1 inh – counter-screen for PME1 inhibitors: inhibitors of human LYPLA1 | actives 0.16% (n = 320,000) | recombinant LYPLA1, FP-Rh probe fluorescence polarization | inhibition, % at 5.9 µM | O75608 | AID 2174;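 active = inhibition above the mean of all tested compounds plus 3 SD, set per campaign, cut at about 14% in these data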;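 also: inhibitors block serine hydrolase probe labeling of LYPLA1 so polarization falls; 0% = enzyme with DMSO and 100% = wells lacking LYPLA1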
Fam108B counter – counter-screen for RBBP9 inhibitors: inhibitors of mouse Fam108B. actives 0.33% (n = 300,000). inhibition, % at 9.51 µM. recombinant Fam108B, FP-Rh probe fluorescence polarization;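 active = inhibition above the screen mean inhibition plus 3 SD, computed separately per campaign, cut at about 18% in these data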;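 also: inhibitors lower polarization as less probe binds the enzyme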
GSTO1 inh – blocks human GSTO1 in RBBP9 counter-screen | P78417 | recombinant GSTO1, activity-based probe fluorescence polarization | inhibition, % at 5.96 µM | actives 1.1% (n = 300,000);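 active = inhibition above the campaign mean inhibition plus 3 SD, cut at about 35% in these data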;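 also: 0% = GSTO1-1 with DMSO and 100% = wells lacking GSTO1-1 enzyme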
Target sequence (P78417 whole entry, looked up): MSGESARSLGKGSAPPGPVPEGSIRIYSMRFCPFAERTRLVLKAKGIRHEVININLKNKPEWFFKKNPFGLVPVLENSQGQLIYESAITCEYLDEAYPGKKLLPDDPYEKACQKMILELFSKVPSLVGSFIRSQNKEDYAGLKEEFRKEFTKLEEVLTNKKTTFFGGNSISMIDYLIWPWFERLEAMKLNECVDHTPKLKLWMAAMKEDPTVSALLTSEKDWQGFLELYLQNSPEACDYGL
PME-1 primary – blocks human protein phosphatase methylesterase 1; AID 2130; actives 0.53% (n = 320,000); Q9Y570; inhibition, % at 5.9 µM; recombinant PME-1, FP-Rh probe fluorescence polarization;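 active = inhibition above the campaign mean of all compounds plus 3 SD, cut at about 26% in these data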;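 also: competitive labeling of PME-1 active site by serine hydrolase directed probe; 0% = PME-1 with DMSO and 100% = wells lacking PME-1 enzyme; inhibitors block probe labeling so polarization falls and inhibition rises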
Target sequence (Q9Y570 whole entry, looked up): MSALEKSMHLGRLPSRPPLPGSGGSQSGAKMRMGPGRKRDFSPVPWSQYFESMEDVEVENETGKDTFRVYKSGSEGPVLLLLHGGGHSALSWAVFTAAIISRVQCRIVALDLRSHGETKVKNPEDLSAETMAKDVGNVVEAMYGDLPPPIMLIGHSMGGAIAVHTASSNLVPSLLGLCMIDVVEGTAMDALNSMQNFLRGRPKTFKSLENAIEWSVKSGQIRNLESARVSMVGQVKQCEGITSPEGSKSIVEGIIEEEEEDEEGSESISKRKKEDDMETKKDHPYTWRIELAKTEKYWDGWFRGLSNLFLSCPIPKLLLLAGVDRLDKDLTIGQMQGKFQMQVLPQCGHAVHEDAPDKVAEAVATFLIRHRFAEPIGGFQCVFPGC
PAD4 inh – inhibitors of human PAD4. Q9UM07. AID 485272. actives 0.41% (n = 330,000). inhibition, % at 6.36 µM. recombinant PAD4, RCA probe fluorescence polarization;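 active = percent inhibition above a cutoff equal to the mean of all tested compounds plus 3 SD, cut at about 15% in these data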;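 also: 0% = PAD4 with RCA probe and DMSO and 100% = probe without PAD4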
GSTO1 confirm – confirmation of human GSTO1 inhibitors | shares compounds with GSTO1 inh | recombinant GSTO1, probe fluorescence polarization | inhibition, % at 5.96 µM | actives 54% (n = 2,400) | AID 2176;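 active = inhibition above the primary screen's cutoff, its mean inhibition plus 3 SD, cut at about 35% in these data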;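 also: loss of polarization as inhibitors block binding of rhodamine sulfonate ester activity probe; 0% = GSTO1 with DMSO and 100% = wells lacking GSTO1 enzyme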
GSTO1 recomb ABPP – blocks recombinant human glutathione S-transferase omega 1; shares compounds with GSTO1 inh; inhibition, % at 1 µM; actives 30% (n = 130); recombinant GSTO1, gel ABPP SE-Rh probe fluorescence; AID 463110;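 active = inhibition of the enzyme GSTO1 above about 75%, limit read from the data; inactive = inhibition below that limit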
* = called active by the depositor; / = no result given.

SMILES | LYPLA2 inh | LYPLA1 inh | Fam108B counter | GSTO1 inh | PME-1 primary | PAD4 inh | GSTO1 confirm | others
ClC(Cl)(Cl)c1nc2ccccc2n2nncc12 | 6 | 2 | 2 | 64* | -3 | 4 | 52*
O=C1/C(=N\S(=O)(=O)c2cccs2)C([n+]2ccccc2)=C([O-])c2ccccc21 | 3 | -3 | 9 | 92* | -2 | 12 | 86*
CC(=O)Nc1cn(-c2ccccc2)nc1-c1ccccc1 | -5 | -2 | -2 | 5 | -9 | -4 | /
CCN(CC)S(=O)(=O)c1cccc(-c2nnc(SCCCC(=O)c3ccccc3)o2)c1 | -3 | 2 | -8 | -2 | 2 | 1 | /
CC(C)=CCc1c(O)c(CC=C(C)C)c2c(c1O)-c1cc(O)c(O)cc1CC2 | 0 | -3 | 2 | 39* | 11 | 2 | -7
O=C(CCl)N1c2ccccc2CCc2ccccc21 | 1 | -1 | -6 | 69* | -2 | 3 | 85* | GSTO1 recomb ABPP=50
Cc1nc2sc(C(c3ccco3)N3CCN(c4ccccc4F)CC3)c(O)n2n1 (stereo unspecified) | -2 | -1 | -2 | -3 | 2 | 2 | /
COc1cc(/C=C2/S/C(=N/S(=O)(=O)c3ccccc3)NC2=O)c([N+](=O)[O-])cc1OC | -2 | -1 | 1 | 41* | -1 | -15 | 32
COc1ccc(C(=O)c2c(C(F)(F)F)oc3c2C(=O)c2ccccc2C3=O)cc1OC | 0 | -4 | 7 | 77* | 4 | 34* | 65*
O=C(Cc1c(F)cccc1Cl)Nc1ccc(S(=O)(=O)Nc2nccs2)cc1 | -2 | -2 | 2 | 2 | 4 | 0 | /
CC1c2cc3c(cc2CCN1C(=O)c1cccc(Cl)c1)OCCCO3 (stereo unspecified) | 3 | -1 | 1 | 3 | 0 | -5 | /
O=C1CC(Nc2ccc(N3CCOCC3)cc2)C(=O)N1c1ccccc1 (stereo unspecified) | -6 | 2 | -4 | 1 | -3 | 7 | /
CCN(CC)CCNC(=O)C(=O)Nc1ccc2c(c1)N(S(=O)(=O)c1cccs1)CCC2 | -4 | 1 | 3 | 10 | 4 | 1 | /
COc1ccc(C(=O)NC(=S)Nc2ccc3[nH]c(=O)[nH]c3c2)c(OC)c1 | 7 | 3 | 5 | 3 | -4 | 1 | /
Cc1cc(O)c(N)c(C)c1Cl | -4 | -2 | 4 | 46* | -2 | 2 | 3
CCOC(=O)c1c(C)oc2c1c(C=NCCC(=O)O)c(O)c1ccccc12 | 6 | 1 | 2 | 43* | 12 | -10 | 47*
CCOc1ccc(/C=N/Nc2ccccc2)cc1 | 7 | 3 | -1 | 41* | 1 | 0 | 16
CCN(CC(=O)NCc1ccc(Cl)cc1)C(=O)c1cc(S(=O)(=O)N2CCOCC2)ccc1C | / | / | / | / | / | 1 | /
Cc1cc(=O)[nH]c(N/N=C/c2ccc(O)c(O)c2)n1 | -8 | -5 | -7 | 42* | -10 | 0 | 7
O=C1Nc2ccccc2/C1=N\N=C\c1ccc(O)c(O)c1 | -4 | -4 | 9 | 69* | 2 | 2 | 11
COC(=O)CCCC1=CC2=CC(=O)C(C)(OC(=O)C3CCCC3)C(=O)C2=CO1 (stereo unspecified) | -4 | -2 | -2 | 18 | 0 | 3 | /
Cc1cc2c3c([nH]c2cc1S(=O)(=O)N1CCC2(CC1)OCCO2)CC(C)(C)CC3=O | 2 | -4 | 2 | -4 | 4 | 3 | /
O=C1C=C(NCCN2CCOCC2)C(=O)c2cnccc21 | 2 | -4 | 12 | 84* | 12 | 41* | 82*
CCN(CC)CCCN1C=C2C(=O)C(C)(OC(=O)C3CCCC3)C(=O)C(c3ccccc3)=C2C=C1CCCC(=O)OC (stereo unspecified) | -2 | -5 | 6 | 6 | -4 | 0 | /
CCOC(=O)Nc1ccc2c(c1)N(C(=O)CCN(CC)CC)c1ccccc1S2=O (stereo unspecified) | 0 | 1 | -3 | -6 | 0 | 3 | /
SMILES | LYPLA2 inh | LYPLA1 inh | Fam108B counter | GSTO1 inh | PME-1 primary | PAD4 inh | GSTO1 confirm | others
CC(=NC1CC1)c1c(-c2ccccc2)[nH]n(-c2nc3ccccc3s2)c1=O | -7 | -3 | -6 | -1 | -8 | 5 | /
CC1(C)Cc2c(c(N3CCOCC3)nc3sc4c(NCc5ccccc5)nnnc4c23)CS1 | -5 | -3 | -7 | -8 | -2 | 2 | /
CC1(OC(=O)c2cccs2)C(=O)C=C2C=C(C3CC3)OC=C2C1=O (stereo unspecified) | 8 | 4 | 6 | 24 | 3 | -3 | /
CC(=O)c1cccc(OCC(=O)Nc2ccccc2N2CCOCC2)c1 | -2 | -1 | / | / | -2 | 2 | /
CC(OC(=O)c1ccccc1C(=O)N(C)c1ccccc1)C(=O)Nc1ccc(C(N)=O)cc1 (stereo unspecified) | 2 | 3 | 5 | 0 | -2 | -3 | /
Nc1ccc2nn(-c3cccc4ccccc34)nc2c1 | -14 | -11 | 7 | 61* | 8 | 2 | 7
Cn1c(=O)[nH]c(NCCc2ccc(O)cc2)c([N+](=O)[O-])c1=O | 2 | 0 | -2 | 28 | -4 | 2 | /
COc1ccc(C(C)(C)C)cc1NC(=O)C1C2C=CC(C2)C1C(=O)O (stereo unspecified) | 3 | 1 | -5 | 11 | -1 | -3 | /
C=CCN(CC=C)Cc1c(O)ccc2c1oc(=O)c1ccccc12 | 2 | 3 | -2 | 55* | 5 | 0 | 29
Oc1ccc(/C=N/N=C/c2ccc(O)c(O)c2)cc1O | -10 | -10 | -9 | 39* | -26 | 3 | 18
CC(=O)Oc1ccc2occ(/C=N/c3cc(=O)[nH]c(=S)[nH]3)c(=O)c2c1 | -1 | -2 | 0 | 73* | 4 | 6 | 12
CCOCc1cnc(C)nc1NCC(=O)c1c(C)[nH]c2cc(C)ccc12 | 3 | 1 | 1 | 12 | 2 | 2 | /
C[C@@H]1NS(=O)(=O)[C@H]2C[C@@H]3C=C[C@]2(O3)[C@H]1OC(=O)c1ccc(C(C)(C)C)cc1 | 0 | -1 | / | / | -4 | 1 | /
COCCC(C(=O)Oc1c(C(C)(C)C)cc(C)cc1C(C)(C)C)c1ccccc1 (stereo unspecified) | 4 | 1 | / | / | 0 | 1 | /
CC(C)(C)c1cc[n+](C2=C([O-])c3ccccc3C(=O)/C2=N\S(=O)(=O)c2cccs2)cc1 | -4 | -1 | 7 | 80* | 10 | 2 | 89*
CCN(CC(=O)Nc1c(F)cccc1F)C(=O)/C=C/c1ccc2ccccc2n1 | 2 | -5 | 3 | 62* | -3 | -3 | 32
CC[C@@]1(C(=O)OC)N[C@H](CN(C)C(=O)c2ccc(C)cc2)[C@@H]2C(=O)N(C)C(=O)[C@@H]21 | / | / | / | / | / | 0 | /
O=c1[nH]c(CCl)nc2cc(-c3ccc(F)cc3)sc12 | -4 | -3 | -14 | 97* | -2 | -1 | 94* | GSTO1 recomb ABPP=82*
CCOC(=O)c1c(C)oc2c1c(C=NC1CCS(=O)(=O)C1)c(O)c1ccccc12 (stereo unspecified) | 2 | 0 | 1 | 1 | -1 | -1 | /
Cc1cc(C)c(NC(=O)CSc2nc3ncc(Br)cc3[nH]2)c(C)c1 | -5 | -1 | -11 | 5 | -10 | 1 | /
CC(CCc1ccccc1)NC(=O)COC(=O)c1cc(NS(=O)(=O)c2ccc(Cl)c([N+](=O)[O-])c2)ccc1O (stereo unspecified) | -13 | -13 | 0 | 43* | 19 | -4 | 49*
